Bioassay records deposited in PubChem by National Center for Advancing Translational Sciences (NCATS).
An excerpt weighted towards active compounds, which were near 6% of everything screened.
D3 antag: D3 dopamine receptor (human) antagonism; P35462; D3R cells, DiscoveRx beta-arrestin luminescence, antagonist mode; stronger effect = lower value; max response, negative = inhibition, %; hit rate 2.5% among 360,000; in the data active means max response below about -50%; inconclusive means no clear call, values can overlap the other calls; further: on the % scale 0 is the no-effect control and ±100 the full control effect
Target sequence (P35462 whole entry, looked up): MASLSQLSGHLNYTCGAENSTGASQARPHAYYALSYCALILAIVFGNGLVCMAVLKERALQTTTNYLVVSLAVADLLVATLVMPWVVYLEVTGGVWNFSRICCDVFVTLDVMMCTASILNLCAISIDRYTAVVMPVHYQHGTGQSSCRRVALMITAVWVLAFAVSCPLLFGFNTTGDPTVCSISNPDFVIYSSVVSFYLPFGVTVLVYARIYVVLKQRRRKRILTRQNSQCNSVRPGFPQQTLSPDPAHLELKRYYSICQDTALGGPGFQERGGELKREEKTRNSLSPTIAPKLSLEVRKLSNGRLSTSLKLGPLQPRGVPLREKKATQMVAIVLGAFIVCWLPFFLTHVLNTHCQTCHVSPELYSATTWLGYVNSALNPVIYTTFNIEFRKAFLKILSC
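Cells expressing the human receptor were seeded at 1500 cells/well, incubated overnight at 37 degrees C in 5% CO2, then exposed to library compounds with dopamine controls for 90 minutes at 37 degrees C before luminescent detection.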
DRD3 agonist: D3 dopamine receptor (human) agonism. D3R DiscoveRx beta-arrestin cells, luminescence, 90 min. max activation, %. hit rate 0.58% among 410,000. AID 652048; in the data active means max activation above about 30%; further: 0% is about no effect
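Agonist mode: compounds and dopamine controls were applied to plated cells for 90 min at 37 degrees C after an overnight attachment at 1500 cells/well. Luminescent read-out followed 30 - 60 minutes at room temperature with DiscoveRx detection reagent.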
D1 antagonist: human D1 dopamine receptor antagonism | hit rate 3.2% among 360,000 | P21728 | HEK293 TREx D1 cells, calcium flux, dopamine EC80; stronger effect = lower value | AID 504652 | activity change, negative = inhibition, % at 10 µM; in the data active means activity change below about -30%; further: on the % scale 0 is the no-effect control and ±100 the full control effect
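Compound effects on dopamine-evoked calcium signalling were measured in tetracycline-induced HEK293 Trex D1 cells. Dopamine at EC80 followed a 180 s compound pre-read, and fluorescence was tracked kinetically for 180 s more.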
D1 ag: human D1 receptor agonism; P21728; HEK293 T-REx D1 cells, calcium flux, agonist mode; activation, % at 2 µM; hit rate 1% among 360,000; AID 504660; in the data active means activation above about 30%; further: 0% is about no effect
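Inducible HEK293 T-REx D1 cells, force-coupled to calcium signalling, were plated at 4000 cells/well with tetracycline and held overnight at 30 C. After no-wash calcium dye loading, compound-evoked calcium rise over 180 s flagged agonists.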
D1 potentiator: human D1 dopamine receptor positive modulation; P21728; HEK293 TREx D1 cells, calcium flux, dopamine EC20 potentiation; potentiation, % at 10 µM; hit rate 0.036% among 360,000; AID 504651; in the data active means potentiation above about 30%; further: 0% is about no effect
The depositor's hits bear a star; ? = inconclusive; . = no result given; ! = repeats disagree.

SMILES	D3 antag	DRD3 agonist	D1 antagonist	D1 ag	D1 potentiator
CCN(CC)c1ccc(C=C2C(=O)OC(c3ccccc3)OC2=O)cc1 (centres undefined)	15	-2	-3	0	0
COCc1cc(=O)n2[nH]c(C)c(-c3ccc(Cl)cc3)c2n1	-60*	2	.	.	.
Cc1cc(C)cc(-n2ccnc2SCC(=O)Nc2ccccc2F)c1	.	-9	-22	6	-6
O=C(CSc1nc2ccccc2c(=O)n1NC(=O)Cc1ccccc1)NCc1ccccc1	17	11	-32*	6	-9
O=C(OC1CCCCC1=O)c1ccc(S(=O)(=O)Nc2ccccc2)cc1 (centres undefined)	10	-2	-10	35*	2
COC(=O)COc1cccc(/C=N/NC(=O)CCSc2ccccc2)c1	-12	-2	-34*	5	-4
O=C(CSc1nnc(-c2cnccn2)n1Cc1ccco1)c1ccccc1	22	1	-8	3	-3
COC(=O)c1cnn(-c2ccc(C(=O)Nc3cccc(C(C)=O)c3)cc2)c1N	.	1	-7	4	-8
c1coc(-c2nc3ccccn3c2Nc2ccc3c(c2)OCCO3)c1	.	0	-49*	1	2
COc1ccc(S(=O)(=O)c2nnn(-c3ccc(C)c(Cl)c3)c2C)cc1	.	-4	-21	31*	-4
Fc1ccc(-c2nn(-c3ccccc3)cc2CNCc2ccccc2)cc1	?	-16	20	6	7
O=[N+]([O-])c1c(NCCCO)cc(Sc2nc3ccccc3s2)c2nonc12	-90*	-67	.	.	.
CCc1ccccc1NC(=O)CN(c1ccccc1OC)S(=O)(=O)c1ccc(C)cc1	.	1	-12	3	2
CCC1(c2ccc(F)cc2)NC(=O)N(CC(=O)N2c3ccccc3CC2C)C1=O (centres undefined)	11	0	4	85*	5
CCOC(=O)Nc1sc(C)nc1-c1ccccc1	19	9	-49*	1	-9
COc1ccc(Cn2c(O)c(/C=N/NC(=O)c3cccnc3)c3ccccc3c2=O)cc1	-1	0	10	90*	6
CCCCCCn1cc(C(=O)O)c(=O)c2ccccc21	-63*	2	-1	0	-2
O=C(Nc1cccc2cccnc12)OCc1ccccc1	.	.	2	4	2
Cc1ccc2oc(/N=C(\N)NC(=O)C(C)(C)C)nc2c1	-52*	-14	-18	-1	-4
CC(=O)Nc1ccc(S(=O)(=O)N2CCC(c3nnnn3-c3ccccc3)CC2)cc1	.	3	-5	6	-3
COc1ccc(NS(=O)(=O)c2ccc(NC(=S)NC(=O)C(C)C)cc2)cc1	9	6	20	23	-4
O=C1CC(c2ccccc2)c2ccc(O)cc2O1 (centres undefined)	-1	-5	-7	6	-3
C=CCSc1ncc(-c2ccccc2)cn1	-11	0	-31*	3	-4
CCOc1ccc(NC(=O)C2CCN(C(=O)NC3CCCCC3)CC2)cc1	-11	0	-35*	-1	4
COc1cc(NC(=O)CCn2nc(C)c(S(=O)(=O)N3CCCCC3)c2C)cc(OC)c1OC	.	-10	2	-1	-1
SMILES	D3 antag	DRD3 agonist	D1 antagonist	D1 ag	D1 potentiator
Cc1ccc(NC(=O)Cc2noc3ccccc23)cc1	3	10	0	2	-1
Cc1ccc(CNC(=O)C2CCC(=O)N2Cc2ccc(C)cc2)cc1 (centres undefined)	-16	-13	-40*	1	-4
CC(OC(=O)c1ccc(S(=O)(=O)N(C)C)cc1)C(=O)Nc1ccc(Cl)cn1 (centres undefined)	3	4	-60*	6	0
CN1CCN(C2=C(Cl)C(=O)N(c3ccc(Cl)cc3)C2=O)CC1	-83*	5	-1	2	-3
Cc1ccc2nc(-c3ccco3)c(Nc3ccc4c(c3)OCCO4)n2c1	.	3	5	1	-1
Cc1ccc2c(CN3CCN(C(=O)c4ccc(Br)cc4)CC3)cc(=O)oc2c1	.	-24	12	0	-3
O=C(c1ccc(-c2cccc(C(F)(F)F)c2)o1)N1CCCCCCC1	3	-3	-40*	0	1
O=c1[nH]c(=S)[nH]c2c1C(c1cccc(C(F)(F)F)c1)OC(CCc1ccccc1)C2 (centres undefined)	-71*	-6	.	.	.
CCCCCCSc1ccc([C@H]2N[C@@](Cc3ccccc3)(C(=O)OC)[C@H]3C(=O)N(C)C(=O)[C@@H]23)cc1	-51*	-6	7	22	-5
